# PubChem BioAssay (NCI)
# “And” between values parts separate entries of the source, which are not always exact repeats. Equal entries are not always repeated. This is part of a sample that, as a whole, favours compounds with a hit. Of some 83,000 tested, about 20% had one in any assay.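 Activity criterion: percent growth below 10, measured after cells in 96-well plates were exposed to a single compound concentration for 48 hours.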 The source made the active and inactive calls.
# Tests used:
# Experiment in all cases: NCI-60 one-dose screen, 48 h (100 = growth as untreated, 0 = no growth, -100 = all killed)
# Details in all cases: 10 µM unless noted
# NCI-H23 lung = test system: NCI-H23 lung
# NCI-H226 lung = test system: NCI-H226 lung
# NCI-H322M lung = test system: NCI-H322M lung
# HOP-62 NSCLC = test system: HOP-62 NSCLC
# NCI-H460 lung = test system: NCI-H460 lung
# NCI-H522 lung = test system: NCI-H522 lung
# A549/ATCC NSCLC = test system: A549/ATCC NSCLC
# 786-0 renal = test system: 786-0 renal
# COLO 205 colon = test system: COLO 205 colon
# DU-145 prostate = test system: DU-145 prostate
# K-562 leukemia = test system: K-562 leukemia
# MALME-3M melanoma = test system: MALME-3M melanoma
# MDA-MB-231 breast = test system: MDA-MB-231 breast
# RXF 393 renal = test system: RXF 393 renal
# SF-268 CNS = test system: SF-268 CNS
# SF-295 CNS = test system: SF-295 CNS
# SF-539 CNS = test system: SF-539 CNS
# UACC-257 melanoma = test system: UACC-257 melanoma
# M14 melanoma = test system: M14 melanoma
# HOP-92 NSCLC = test system: HOP-92 NSCLC
Compound,growth (NCI-H23 lung),growth (NCI-H226 lung),growth (NCI-H322M lung),growth (HOP-62 NSCLC),growth (NCI-H460 lung),growth (NCI-H522 lung),growth (A549/ATCC NSCLC),growth (786-0 renal),growth (COLO 205 colon),growth (DU-145 prostate),growth (K-562 leukemia),growth (MALME-3M melanoma),growth (MDA-MB-231 breast),growth (RXF 393 renal),growth (SF-268 CNS),growth (SF-295 CNS),growth (SF-539 CNS),growth (UACC-257 melanoma),growth (M14 melanoma),growth (HOP-92 NSCLC)
COc1cc2nc(N3CCN(C(=O)C4COc5ccccc5O4)CC3)nc(N)c2cc1OC (stereo not drawn),90.1% (inactive) and 99% (inactive) and 101% (inactive),96.2% (inactive) and 96.7% (inactive) and 99.9% (inactive),123% (inactive) and 75.6% (inactive) and 99.4% (inactive),102% (inactive) and 96.4% (inactive) and 110% (inactive),101% (inactive) and 98.5% (inactive) and 117% (inactive),82.6% (inactive) and 84.1% (inactive),102% (inactive) and 88.9% (inactive),112% (inactive) and 93.5% (inactive) and 99% (inactive),93.6% (inactive) and 104% (inactive),102% (inactive) and 106% (inactive),93.3% (inactive) and 96.7% (inactive),113% (inactive) and 83.2% (inactive) and 95.6% (inactive),76.3% (inactive) and 86.2% (inactive) and 100% (inactive),86.4% (inactive) and 83.4% (inactive) and 109% (inactive),100% (inactive) and 89.5% (inactive) and 98.6% (inactive),108% (inactive) and 71.1% (inactive) and 101% (inactive),115% (inactive) and 89.9% (inactive) and 102% (inactive),101% (inactive) and 106% (inactive),104% (inactive) and 96.4% (inactive) and 96.3% (inactive),–
CN1CCN(C2CCN(C(=O)Nc3cc(Oc4ccc(NC(=O)C5(C(=O)Nc6ccc(F)cc6)CC5)c(F)c4)ccn3)CC2)CC1,-44.6% (active) and 73.4% (inactive),-4.95% (active) and 76.4% (inactive),-27.6% (active) and 94% (inactive),-68.7% (active) and 110% (inactive),-50.4% (active) and 77.2% (inactive),-66.2% (active) and 80.8% (inactive),-13.9% (active) and 90.3% (inactive),-72.9% (active) and 110% (inactive),-78.3% (active) and 85.6% (inactive),8.48% (active) and 69.1% (inactive),0.176% (active) and 37.1% (inactive),-86.6% (active) and 60.2% (inactive),-65.7% (active) and 68.3% (inactive),-91.7% (active) and 86.4% (inactive),-22.5% (active) and 90.8% (inactive),-87.8% (active) and 50.8% (inactive),-96.4% (active) and 58.7% (inactive),-91.6% (active) and 95.8% (inactive),-77.3% (active) and 57% (inactive),–
O=[N+]([O-])c1ccc(Oc2ccccc2)cc1,95.7% (inactive) and 105% (inactive),103% (inactive),104% (inactive) and 111% (inactive),106% (inactive) and 95.9% (inactive),103% (inactive) and 102% (inactive),108% (inactive) and 103% (inactive),–,103% (inactive) and 106% (inactive),109% (inactive) and 110% (inactive),117% (inactive) and 127% (inactive),118% (inactive) and 123% (inactive),106% (inactive) and 124% (inactive),109% (inactive) and 136% (inactive),117% (inactive) and 118% (inactive),106% (inactive) and 99.4% (inactive),95.4% (inactive) and 121% (inactive),104% (inactive) and 98.1% (inactive),108% (inactive) and 91.7% (inactive),98.6% (inactive) and 108% (inactive),–
Cc1cc(C)c(N)c(Br)c1,101% (inactive) and 83.8% (inactive),106% (inactive),130% (inactive) and 105% (inactive),–,114% (inactive) and 101% (inactive),95.2% (inactive) and 87.9% (inactive),104% (inactive) and 106% (inactive),102% (inactive) and 93.6% (inactive),102% (inactive) and 105% (inactive),122% (inactive) and 109% (inactive),107% (inactive) and 96.5% (inactive),105% (inactive) and 95.4% (inactive),112% (inactive) and 98.8% (inactive),116% (inactive) and 103% (inactive),105% (inactive) and 103% (inactive),127% (inactive) and 110% (inactive),108% (inactive) and 92.9% (inactive),106% (inactive) and 105% (inactive),103% (inactive),82.2% (inactive)
N#C/C(=C/c1c(O)ccc2ccccc12)C(N)=O,87.1% (inactive),89% (inactive),107% (inactive),81.1% (inactive),103% (inactive),76.4% (inactive),107% (inactive),83.6% (inactive),105% (inactive),104% (inactive),97.4% (inactive),99.4% (inactive),86.4% (inactive),98.3% (inactive),95.4% (inactive),91.2% (inactive),102% (inactive),106% (inactive),94.5% (inactive),–
Cc1cc(O)c(C(C)C)cc1N,97.5% (inactive) and 92.7% (inactive),108% (inactive) and 93.1% (inactive),122% (inactive) and 102% (inactive),90% (inactive) and 109% (inactive),121% (inactive) and 103% (inactive),82.5% (inactive) and 86.9% (inactive),109% (inactive) and 110% (inactive),97.2% (inactive) and 105% (inactive),130% (inactive) and 126% (inactive),115% (inactive) and 116% (inactive),113% (inactive) and 101% (inactive),113% (inactive) and 112% (inactive),103% (inactive) and 92.3% (inactive),119% (inactive) and 115% (inactive),102% (inactive) and 120% (inactive),104% (inactive) and 99% (inactive),101% (inactive) and 95.6% (inactive),107% (inactive) and 111% (inactive),108% (inactive) and 112% (inactive),–
Nc1ccccc1Nc1ccccc1,100% (inactive) and 96.2% (inactive),98.8% (inactive) and 86.8% (inactive),86.5% (inactive) and 93% (inactive),–,94.5% (inactive) and 104% (inactive),54% (inactive) and -2.1% (active),79.2% (inactive),90.8% (inactive) and 82.8% (inactive),125% (inactive) and 104% (inactive),100% (inactive) and 93.4% (inactive),67.8% (inactive) and 85.5% (inactive),117% (inactive) and 136% (inactive),82.1% (inactive) and 71.7% (inactive),122% (inactive) and 129% (inactive),90.4% (inactive) and 77.8% (inactive),98.4% (inactive),94.8% (inactive) and 78.5% (inactive),86.1% (inactive) and 115% (inactive),106% (inactive) and 102% (inactive),136% (inactive)
O[C@H](c1cc(C(F)(F)F)nc2c(C(F)(F)F)cccc12)[C@@H]1CCCCN1,79.2% (inactive) and 77.8% (inactive),93.5% (inactive) and 58.9% (inactive),68.6% (inactive) and 52% (inactive),71.3% (inactive) and 74.6% (inactive),27.7% (inactive) and 23.6% (inactive),58.4% (inactive) and 22.8% (inactive),56.9% (inactive) and 67.1% (inactive),42.4% (inactive) and 56.6% (inactive),62.3% (inactive) and 60.5% (inactive),67% (inactive) and 70.2% (inactive),8.6% (active) and 11.9% (inactive),89.6% (inactive) and 82.2% (inactive),15.1% (inactive) and 17.7% (inactive),44% (inactive) and 43.3% (inactive),57.9% (inactive) and 56.6% (inactive),93.6% (inactive),81.1% (inactive) and 75.6% (inactive),58.1% (inactive) and 75.4% (inactive),67.2% (inactive) and 71.8% (inactive),–
Cn1c(=O)c2[nH]c(CCCCCCCCc3nc4ccccc4[nH]3)nc2n(C)c1=O,47.4% (inactive) and 55.2% (inactive),58.1% (inactive) and 66.3% (inactive),87.3% (inactive) and 99.6% (inactive),57% (inactive) and 49.2% (inactive),68.4% (inactive) and 73.6% (inactive),–,–,73.1% (inactive) and 75.1% (inactive),88% (inactive) and 99.6% (inactive),91.2% (inactive) and 82.7% (inactive),30.9% (inactive),71.9% (inactive),77% (inactive) and 60.9% (inactive),87.9% (inactive) and 101% (inactive),83.5% (inactive) and 98.3% (inactive),34.8% (inactive) and 35.9% (inactive),78.2% (inactive) and 74.8% (inactive),39.7% (inactive) and 72% (inactive),80.7% (inactive) and 80.8% (inactive),–
